Screening data from PubChem.
Sampled rows, rich in hits. Any-hit rate of the full collection: about 0.86%.
AmpC inh detg: qHTS Inhibitors of AmpC Beta-Lactamase (assay with detergent); AmpC hydrolysis of nitrocefin, absorbance 480 nm, 0.01% Triton; Potency, µM (top dose mostly 114 µM), for the others: at the top dose activity change, negative = inhibition, hits mostly inhibitors; 0.041% of 370,000 active; AID 485294, 2010;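 further: potency means the concentration at half of the fitted maximal effect; 0% = no-compound wells and -100% = no-enzyme wells; nearly all actives have a fitted effect of over 25% in size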
Target sequence (P00811 whole entry, looked up): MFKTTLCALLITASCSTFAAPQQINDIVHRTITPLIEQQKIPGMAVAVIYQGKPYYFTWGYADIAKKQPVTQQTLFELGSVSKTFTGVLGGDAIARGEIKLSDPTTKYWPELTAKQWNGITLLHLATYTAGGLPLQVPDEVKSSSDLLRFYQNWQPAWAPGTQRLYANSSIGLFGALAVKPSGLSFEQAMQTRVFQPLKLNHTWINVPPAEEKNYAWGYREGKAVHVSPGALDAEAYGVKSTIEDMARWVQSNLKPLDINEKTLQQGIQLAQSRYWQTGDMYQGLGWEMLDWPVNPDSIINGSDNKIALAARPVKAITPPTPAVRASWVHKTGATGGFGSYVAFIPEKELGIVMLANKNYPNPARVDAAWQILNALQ
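AmpC (5.3 nM in the dispensed reagent) in 20 mM phosphate pH 7.0 with 0.01% (detergent screen) or 0.0001% Triton X-100 was preincubated with compounds for 15 min at room temperature. Nitrocefin was then added from an 800 uM solution, and hydrolysis was followed at 480 nm.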
AmpC no deterg: qHTS Inhibitors of AmpC Beta-Lactamase (assay without detergent); P00811; AmpC nitrocefin hydrolysis, absorbance 480 nm, 0.0001% Triton; Potency, µM (series often up to 57.1 µM), for inactives: top-dose activity change, negative = inhibition, hits mostly inhibitors; 0.52% of 330,000 active;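 further: potency means the concentration at half of the fitted maximal effect; plate controls were no compound for no effect and no enzyme for full effect; nearly all actives have a fitted effect of over 20% in size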
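AmpC (5.3 nM in the dispensed reagent) in 20 mM phosphate pH 7.0 with 0.01% (detergent screen) or 0.0001% Triton X-100 was preincubated with compounds for 15 min at room temperature. Nitrocefin was then added from an 800 uM solution, and hydrolysis was followed at 480 nm.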
AMA1-RON2 inh: qHTS for Inhibitors of AMA1-RON; Towards Development of Antimalarial Drug Lead: Primary Screen. Plasmodium falciparum AMA1 (3D7) - RON2 peptide interaction. Potency, µM (doses to about 58.2 µM), inactives show at the highest dose activity change, negative = inhibition, usual class: inhibitors. AID 720542, 2013. 0.2% of 360,000 active. AlphaScreen AMA1-biotinylated RON2 peptide binding;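 further: potency means the concentration at half of the fitted maximal effect; 0% = vehicle wells and -100% = peptide control; nearly all actives have a fitted effect of over 45% in size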
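AMA1 (3D7) with his tag at 25 nM final met compounds first, then biotinylated RON2 peptide at 25 nM; detection used donor plus acceptor beads, 10 µg/mL apiece, read by AlphaScreen after 30 min at room temperature.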
NS1 function inh: qHTS Assay for Inhibitors of Influenza NS1 Protein Function; 0.4% of 270,000 active; AID 2326, 2010; Potency, µM (series often up to 46.1 µM), without a hit: at the top dose activity, positive = more growth; calls by dose curve; further: potency means the concentration at half of the fitted maximal effect; actives are rising curves; nearly all actives have a fitted effect of over 50% in size
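Recovery from NS1-induced slow growth read by OD600 in budding yeast switched to galactose assay medium (pH 6.0, -URA) at 1:100 dilution. Compound 23 nl per well; the matching strain lacking NS1 serves as control.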
Flu NS1 inh: Assay for Inhibitors of Influenza NS1 Protein Function: Hit Validation | 1,400 tested, under 10 active | shares compounds with NS1 function inh | activity change, negative = inhibition, % at 32.9 µM | influenza NS1 function cell assay, 15-point titration; calls by dose curve; further: 0% is about no effect
PR8 titer: Assay for Inhibitors of Influenza NS1 Protein Function: Influenza virus replication assay in MDCK cells infected with virus A/PR/8/34; MDCK infected influenza A/PR/8/34, virus titer TCID50; stronger effect = lower value; 30% of 95 active; virus titer (log TCID50), log10 TCID50 at 5 µM; shares compounds with NS1 function inh; call rule not given here
* = called active by the depositor; ? = inconclusive; nt = not tested or not shown; [ ] = another dose, or the depositor's remark. Unless noted, the call rests on the fitted dose curve; in most records, active means well fitted curve in the direction sought with a large enough effect; inconclusive means small, poorly fitted or top-dose-only effect, or another doubt; inactive means no such curve, though single readings can be large; an effect the other way counts as inactive or inconclusive.

SMILES | AmpC inh detg | AmpC no deterg | AMA1-RON2 inh | NS1 function inh | Flu NS1 inh | others
CN(c1ccccc1)S(=O)(=O)c1cccc(NC(=O)c2ccc(=O)[nH]c2)c1 | -5% | -27% | -10% | nt | nt
Cc1cc(NC(=O)CSc2nnc(-c3cccs3)n2N)no1 | 3% | -5% | 9% | ? | -7
COc1cccc(/C=N/NC(=O)c2nc(-c3ccccc3)cc(-c3ccccc3)n2)c1 | 5% | -33% | -2% | ? | -26
CCCCOc1ccccc1NC(=O)c1ccc(=O)[nH]c1 | 3% | -18% | -12% | ? | 1
O=C(CC1SC(=O)N(c2ccccc2)C1=O)Nc1ccc(Cl)cc1 (stereo not given) | 1% | -47% | 67% | 10% | nt
CCOc1ccc(S(=O)(=O)NCCC(=O)OCC(=O)NC(=O)c2cccn2C)cc1 | nt | -19% | -16% | nt | nt
N#Cc1ccc(/C=N/NC(=S)Nc2ccc(S(=O)(=O)N3CCOCC3)cc2)cc1 | -11% | -27% | 109% | -43% | nt
CC(C)CCSc1nc2c(c(=O)[nH]c(=O)n2C)n1CCCc1ccccc1 | -9% | 22% | 5% | ? | -29
NNC(=O)CN1C(c2ccccc2Br)=Nc2ccc(Br)cc2C1c1ccccc1 (stereo not given) | 13% | 166% | 24% | 4.5µM* | -2 | PR8 titer=8.3
O=S(=O)(Nc1ccc(O)c(Sc2nc3ccccc3s2)c1)c1cccc2ccccc12 | 4% | -18% | 0% | 20µM* | -10
Cc1c(Cl)cc(C(C)(C)C)c(O)c1Cc1c(C)c(Cl)cc(C(C)(C)C)c1O | nt | nt | nt | -19% | nt
CC(C)c1nc2oc3c(N4CCNCC4)ncnc3c2c2c1CCC2 | nt | nt | -7% | 3.2µM* | nt
O=C(O)[C@@H]1Cc2c([nH]c3ccccc23)[C@@H](CCCCO)N1 | nt | nt | nt | 0% | nt
COc1ccc(C(=O)c2ccc(Cl)cc2)cc1 | -8% | -17% | 16% | -1% | nt
CCOc1ccccc1NC(=O)C(OC(=O)c1ccccc1)c1ccccc1 (stereo not given) | 0% | -20% | -2% | -16% | nt
C/C(CCc1ccc2c(c1)OCO2)=N\NC(=O)c1ccccc1Br | 5% | -20% | 24% | nt | nt
O=C(NCc1ccccc1)C12CN(Cc3ccccc3)CC1C(c1cccc([N+](=O)[O-])c1)=NO2 (stereo not given) | ? | -30% | -4% | -2% | nt
CN(C)C(CNc1ccc(C(F)(F)F)cc1[N+](=O)[O-])c1ccccc1 (stereo not given) | -5% | 23% | 14µM* | 0% | nt
C[n+]1c2ccccc2nc2ccc(NCCO)cc21 | 3% | -7% | 20µM* | -1% | nt
Cc1c(N=Cc2cccs2)c(=O)n(-c2ccccc2)n1C | 5% | 0% | 7% | 14µM* | 0
COc1cc(/C=C\C(=O)NCc2ccc3c(c2)cc(C)n3C)cc(OC)c1OC | -1% | 36% | -20% | ? | 3
O=S(=O)(c1ccc(Cl)cc1)c1nc(-c2ccccc2F)oc1NCc1ccccc1 | 10% | nt | nt | nt | nt
c1ccc(Cn2nnnc2C(c2ccccc2)N2CCN(c3nc4ccccc4s3)CC2)cc1 (stereo not given) | ? | -5% | 13% | 10µM* | -14
COc1ccc(-c2ccc(C(=O)NCc3ccco3)c3occc23)c(C)c1 | nt | nt | -19% | nt | nt
O=C(Nc1ccc(Cl)cc1)C1C2CCC3C(CCC21)C3(Cl)Cl (stereo not given) | -8% | -49% | 9% | -55% | nt
SMILES | AmpC inh detg | AmpC no deterg | AMA1-RON2 inh | NS1 function inh | Flu NS1 inh | others
Cc1nn(C)c(C)c1S(=O)(=O)NC1CCCC1 | -11% | -13% | -2% | 8% | nt
CCc1ccc(-c2nc3c(c(SCc4ccc(F)cc4)n2)Cc2c(CO)cnc(C)c2O3)cc1 | -3% | nt | nt | nt | nt
Cc1ccc(CCNC(=O)c2ccc3c(c2)N(Cc2ccc(F)cc2)CCS3)cc1 | 4% | nt | nt | nt | nt
C[C@@H]1CN(S(=O)C(C)(C)C)[C@@H](CCO)/C1=C\CCO (stereo not given in full) | nt | nt | -1% | nt | nt
CC1(C)CC(=O)C(C(C2=C(O)CC(C)(C)CC2=O)c2ccc(Br)s2)C(=O)C1 (stereo not given) | ? | -28% | -2%[11.6 µM] | 11% | nt
Cc1cc(NC(=O)CCC(=O)N(CC(=O)NC2CCCC2)c2ccccc2)no1 | ? | -12% | -22% | -2% | nt
COC(=O)C1=C(C)OC(N)=C(C#N)C1c1c(C)nn(C)c1C (stereo not given) | -7% | 5% | 5% | 2.2µM* | 10
Cc1cccc(N2CC(C(=O)Nc3nnc(SCC(=O)Nc4nccs4)s3)CC2=O)c1 (stereo not given) | ? | -31% | 29% | 12% | nt
CCOC(=O)c1cc(OC(=O)c2cccnc2)n(-c2ccccc2)n1 | ? | -35% | nt | 2µM* | ?
CC(=O)Nc1cc(-c2cccc(CO)c2)cn2c(-c3ccc(F)cc3)cnc12 | nt | nt | -6% | nt | nt
O=C(Cc1ccccc1)Nc1nnc2n1CCS2 | 4% | nt | nt | nt | nt
COc1cccc(OC)c1C(=O)Nc1nc(-c2ccccc2)cs1 | 5% | -13% | 0% | 13µM* | -16
CC1(C)Cc2c(sc3ncnc(NNC(=S)NCc4ccccc4)c23)CO1 | 6% | -45% | 76% | 11µM* | -8
CCOC(=S)SCC(=O)Nc1nc(C)c(C)s1 | -1% | 10µM* | 30% | -42% | nt
O=C1C2CCCCC2C(=O)N1c1ccc(NC2CCCCC2)c([N+](=O)[O-])c1 (stereo not given) | -12% | -20% | ? | 2% | nt
COc1ccc(CCNC(=O)c2noc(C)c2[N+](=O)[O-])cc1OC | -5% | -16% | 5% | 4% | nt
COc1cc(C2C(C#N)=C(N)Oc3c2ccc2ccccc32)ccc1OCC(=O)Nc1cccc(C)c1 (stereo not given) | -9% | ? | 3% | 11µM* | 5 | PR8 titer=8.3
CCOC(=O)C1(C)CCCCCN1C(=O)c1ccc(SC(F)(F)F)cc1 (stereo not given) | nt | nt | -6% | nt | nt
CC(=O)N1CCCC(C)(C(=O)Nc2cccc(OC(C)C)c2)C1 (stereo not given) | nt | nt | -1% | nt | nt
C=CCN(Cc1cccc(OC)c1OC)C(=O)Oc1ccccc1 | -4% | -45% | 1% | nt | nt
C=CCn1c(COc2ccccc2OC)nc2ccccc21 | ? | -4% | 0% | -30% | nt
Cc1cccc(S(=O)(=O)N(C)C[C@@H]2OCc3cn(nn3)CCCC(=O)N([C@H](C)CO)C[C@H]2C)c1 | nt | nt | -2% | nt | nt
O=C(CNC(=O)c1cccc(Br)c1)N/N=C/c1cccs1 | ? | -28% | 7% | -2% | nt
Cc1ccc2nc(N3CCN(C)CC3)c(C#N)cc2c1 | -1% | -1% | -2% | 6.3µM* | 0
O=C(NC(=S)Nc1ccc(S(=O)(=O)NC2CCCCC2)cc1)c1cccs1 | 10% | -21% | 68% | 14% | nt
N#Cc1c(SCc2ccccc2)sc(C(=O)c2ccccc2)c1N | 0% | -25% | 20% | 6% | nt
CCOc1ccc(C(=O)Cn2cnnc2C#N)cc1 | ? | -34% | 5% | ? | 6
COc1ccc(-c2cc(C(=O)Nc3nc4c(C)cccc4s3)c3ccccc3n2)cc1OC | ? | -36% | 20% | 11µM* | 9
COCC(C)N=C1NN=C(c2c[nH]c3ccccc23)CS1 (stereo not given) | -4% | -38% | 67% | ? | -2
